In PubChem BioAssay (NCI):
This is part of a sample that, as a whole, favours compounds with a hit. Of some 79,000 tested, about 15% had one in any assay. A number with no mark means an inactive call. Calls of active or inactive are those of the source. No stated cut-off is given here; in the data, active means growth inhibition above about 70%; inactive means the rest. Where a SMILES comes first, the peptide text is derived from it. [ ]: non-standard residue; d: D form. The star is where a group is joined. mTyr = N[CH](Cc1cccc(O)c1)C(=O)O; Cbz = O=C(OCc1ccccc1)*; OBn = c1ccc(CO*)cc1

Tests used:
[1] = NCI Yeast Anticancer Drug Screen. Data for the rad50 strain (AID 155);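 further: 0% = growth of vehicle-only cultures of the same strain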; settings: S. cerevisiae rad50 strain growth inhibition, stronger effect = higher value
Summary of the method: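 Readout: growth inhibition relative to vehicle-treated cultures. Compound exposure was carried out in a genetically defined yeast strain deficient in DNA damage repair.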

[2] = NCI Yeast Anticancer Drug Screen. Data for the mec2-1 strain (AID 157); settings: S. cerevisiae mec2-1 strain, stronger effect = higher value
Summary of the method: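 Using mec2-1 yeast: add compound, measure growth, express inhibition versus vehicle-treated cultures.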

[3] = NCI Yeast Anticancer Drug Screen. Data for the sgs1 mgt1 strain (AID 161);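 further: 0% = growth of cultures given vehicle only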; settings: S. cerevisiae sgs1 mgt1 strain, stronger effect = higher value
Summary of the method: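 Growth of a repair-deficient yeast mutant was monitored after compound treatment and expressed as inhibition relative to vehicle-treated cultures.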

[4] = NCI Yeast Anticancer Drug Screen. Data for the cln2 rad14 strain (AID 165);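 further: 0% = growth equal to vehicle treated cultures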; settings: S. cerevisiae cln2 rad14 strain, stronger effect = higher value
Summary of the method: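 Yeast strain cln2 rad14, bearing defects in cell cycle control and DNA repair, serves as the test system; values reflect growth inhibition compared with vehicle.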

[5] = NCI Yeast Anticancer Drug Screen. Data for the bub3 strain (AID 167); settings: S. cerevisiae bub3 mutant strain, stronger effect = higher value
Summary of the method: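 Readout: yeast growth inhibition, expressed relative to vehicle-only wells. The test organism is a mutant strain from a panel with lesions in DNA repair or checkpoint genes.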

[6] = NCI Yeast Anticancer Drug Screen. Data for the mlh1 rad18 strain (AID 175); settings: S. cerevisiae mlh1 rad18 strain growth inhibition, stronger effect = higher value
Summary of the method: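 Steps: expose repair-defective yeast to compound; measure growth; express inhibition against vehicle-treated controls.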

[7] = at 5.0 µM (retest, dose inferred, filed as 0.5)
[8] = at 50.0 µM (retest, dose inferred, filed as 5.0)

SMILES	growth inhibition [1, 7]	growth inhibition [1, 8]	growth inhibition ([1]; at 50.0 µM)	growth inhibition [2, 7]	growth inhibition [2, 8]	growth inhibition ([2]; at 50.0 µM)	growth inhibition [3, 7]	growth inhibition [3, 8]	growth inhibition ([3]; at 50.0 µM)	growth inhibition [4, 7]	growth inhibition [4, 8]	growth inhibition ([4]; at 50.0 µM)	growth inhibition [5, 7]	growth inhibition [5, 8]	growth inhibition ([5]; at 50.0 µM)	growth inhibition [6, 7]	growth inhibition [6, 8]	growth inhibition ([6]; at 50.0 µM)
[O-]/[N+](O)=C\c1ccccn1	-2%	-13%	5.75%	2%	-8%	6.55%	-5%	-9%	-0.75%	-2%	-10%	-57.6%	1%	0%	-8.4%	0%	-10%	37.1%
CC(=O)N[C@H]1CC[C@H]2[C@@H]3CCC4=CC(=O)CC[C@]4(C)[C@H]3CC[C@]12C	5%	94% (active)	33.2%	-11%	95% (active)	94.5% (active)	10%	-10%	94.2% (active)	-8%	97% (active)	79.5% (active)	-1%	97% (active)	98% (active)	-4%	95% (active)	93.8% (active)
CCCCCN(CCCCC)C(C)C(=O)c1ccc2cc(Br)c3ccccc3c2c1 (configuration not stated)	17%	61%	93.9% (active)	9%	46%	90.4% (active)	13%	71% (active)	90.7% (active)	-2%	42%	88.7% (active)	14%	66%	87.1% (active)	7%	63%	95.5% (active)
COP(=O)(OC)OCC1OC(n2cnc3c(N)ncnc32)C(O)C1O (configuration not stated)	-2%	-2%	96.5% (active)	2%	2%	95.9% (active)	0%	-2%	94.5% (active)	4%	4%	89.7% (active)	-1%	-4%	96.2% (active)	-3%	-5%	97.3% (active)
C(=C\[P+](c1ccccc1)(c1ccccc1)c1ccccc1)/c1ccccc1	86% (active)	99% (active)	98.8% (active)	94% (active)	99% (active)	99.7% (active)	80% (active)	99% (active)	99.2% (active)	76% (active)	98% (active)	98.1% (active)	85% (active)	98% (active)	98.8% (active)	91% (active)	98% (active)	99.1% (active)
CC1=C(C(=O)Nc2ccccc2)C(c2cccc3ccccc23)C(C(=O)Nc2ccccc2)=C(C)N1	-2%	53%	71% (active)	-17%	51%	91% (active)	0%	41%	48.6%	-2%	64%	64.3%	-7%	53%	89% (active)	-4%	53%	58.7%
COC(=O)C(Cc1cccc(O)c1)NC(=O)C(CC(=O)OCc1ccccc1)NC(=O)OCc1ccccc1 (configuration not stated) (Cbz-Asp(OBn)-[mTyr]-OMe; configuration not given here)	-12%	70% (active)	77.2% (active)	-6%	21%	74.8% (active)	2%	87% (active)	85.7% (active)	9%	64%	89.8% (active)	-10%	55%	91% (active)	-4%	75% (active)	80.9% (active)
O=S(c1ccccc1)c1c(Cl)c(Cl)nc(Cl)c1Cl (configuration not stated)	97% (active)	99% (active)	99.2% (active)	99% (active)	99% (active)	99.6% (active)	99% (active)	99% (active)	99.5% (active)	95% (active)	99% (active)	99.6% (active)	98% (active)	99% (active)	99.5% (active)	99% (active)	99% (active)	99.5% (active)
CN(/N=C/c1ccc([N+](=O)[O-])o1)C(N)=O	10%	44%	80% (active)	4%	18%	49.5%	10%	57%	87.3% (active)	3%	17%	49.5%	6%	28%	46.3%	22%	58%	89.4% (active)
